Reference: PubChem BioAssay (NCI)
Compounds without any hit were thinned out: in the full panel of roughly 79,000, 15% have a hit. The source made the active and inactive calls. Cut-off read from the data, not from the text of the source: active = growth inhibition above about 70%; inactive = the rest.

Experiments:
[1] = NCI Yeast Anticancer Drug Screen. Data for the rad50 strain (AID 155);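 note: 0% = growth of vehicle-only cultures of the same strain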; settings: S. cerevisiae rad50 strain growth inhibition; at 50.0 µM; active compounds read high
Method in brief: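 Vehicle-treated cultures provide the reference for the growth inhibition reported for compound-exposed, repair-deficient yeast.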

[2] = NCI Yeast Anticancer Drug Screen. Data for the mec2-1 strain (AID 157); settings: S. cerevisiae mec2-1 strain, at 50.0 µM, active compounds read high
Method in brief: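 Growth inhibition is read against vehicle-treated controls after compound exposure of the mec2-1 yeast strain, which is defective in DNA damage repair or cell cycle control.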

[3] = NCI Yeast Anticancer Drug Screen. Data for the sgs1 mgt1 strain (AID 161);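 note: 0% = growth of cultures given vehicle only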; settings: S. cerevisiae sgs1 mgt1 strain, at 50.0 µM, active compounds read high
Method in brief: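 This yeast growth screen uses a strain with defined DNA-repair lesions; compound-treated growth is compared with vehicle-treated growth.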

[4] = NCI Yeast Anticancer Drug Screen. Data for the cln2 rad14 strain (AID 165);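 note: 0% = growth equal to vehicle treated cultures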; settings: S. cerevisiae cln2 rad14 strain, at 50.0 µM, active compounds read high
Method in brief: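 Growth inhibition, relative to vehicle-treated controls, is the read-out. The test organism is a yeast strain with defined genetic alterations, cln2 rad14.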

[5] = NCI Yeast Anticancer Drug Screen. Data for the bub3 strain (AID 167); settings: S. cerevisiae bub3 mutant strain, at 50.0 µM, active compounds read high
Method in brief: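 Mutant yeast screening strain plus compound; vehicle-treated cultures serve as the 0% inhibition reference.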

[6] = NCI Yeast Anticancer Drug Screen. Data for the mlh1 rad18 strain (AID 175); settings: S. cerevisiae mlh1 rad18 strain growth inhibition; at 50.0 µM; active compounds read high
Method in brief: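 Cells of a genetically altered yeast strain, deficient in DNA damage repair, were treated with compound. Their growth was then compared with that of vehicle-treated cultures to give inhibition.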

Measured: growth inhibition

OC[C@@H](O)[C@@H](O)CO
inactive: [1] 3.2% | [2] -0.25% | [3] -12.1% | [4] 15.2% | [5] -5.55%

CCOC(=O)C(Cc1c[nH]c2ccccc12)NC(=O)/C=C/N(CCCl)CCCl (stereo not drawn)
inactive: [1] 9.25% | [2] 9.95% | [3] 17% | [4] 0.25% | [5] -14.5%

CNC(=O)N1CN(c2ccccc2)C2(CCN(CCCC3(c4ccc(F)cc4)OCCO3)CC2)C1=O
inactive: [1] -16% | [2] -9.5% | [3] -4.4% | [4] -8.8% | [5] 8.3%

CCCC[N+]1(C)CCC(OC(=O)C(O)(c2ccccc2)C2CCCC2)C1 (stereo not drawn)
inactive: [1] 15.6% | [2] 5.25% | [3] 5.3% | [4] -32.8% | [5] -6.3%

CCOP(=O)(OCC)/C(C#N)=C/c1nccn1C
inactive: [1] -15.2% | [2] 0.15% | [3] -13.7% | [4] 34.3% | [5] 24.1%

CC(O)c1ccc(Br)cc1 (stereo not drawn)
inactive: [1] -7.95% | [2] 13.3% | [3] 3.55% | [4] -72.4% | [5] -1.45%

CN1CCN(c2cc3nsnc3c3nsnc23)CC1
inactive: [1] 0.3% | [2] -7.3% | [3] -15.1% | [4] 8.6% | [5] -12.7%

Cc1ccccc1-n1c(/C=C\c2ccccn2)nc2ccccc2c1=O
inactive: [1] 36.7% | [2] 8.65% | [3] 33.4% | [4] 35.6% | [5] 53.6%

S=P(C1CCCCC1)(C1CCCCC1)C(c1cccnc1)N1CCCC1 (stereo not drawn)
inactive: [1] -6.85% | [2] -9.1% | [3] -6.3% | [4] -5.85% | [5] 20.6%

CCC1(CC)C(=O)NC(=O)[N]([Sn]([CH3])([CH3])[N]2C(=O)NC(=O)C(CC)(CC)C2=O)C1=O
inactive: [1] -17.3% | [2] -3.7% | [3] 7.05% | [4] -19.4% | [5] -1.3%

CCC(C)OP(=S)(S)OC(C)CC.[Zn+2] (stereo not drawn)
inactive: [1] 1.8% | [2] 22.3% | [3] -6% | [4] -5.55% | [5] 25.2%

COc1ccc(C)cc1C(=O)C[n+]1ccc2ccccc2c1
inactive: [1] -10.4% | [2] -0.8% | [3] -25.1% | [4] -21.4% | [5] -6.5%

O=C1NC2NC3NC(=O)NC3NC2N1 (stereo not drawn)
inactive: [1] 3.6% | [2] 1.85% | [3] 0.2% | [4] -5.25% | [5] 10.2%

O=C(c1ccccc1)c1ccc2n[se]nc2c1
inactive: [1] -32.4% | [2] 10.2% | [3] 18.2% | [4] 4.65% | [5] 17.1%

CC1CCNC(C)C1 (stereo not drawn)
inactive: [1] 35.3% | [2] -10.4% | [3] -13.8% | [4] -62.9% | [5] 17.9%

O=[N+]([O-])c1ccc2sc3ccccc3c2c1
inactive: [1] 63.1% | [2] 12.2% | [3] 26.3% | [4] 44% | [5] -3.35%

COc1ccc2[nH]cc(/C=C\[N+](=O)[O-])c2c1
inactive: [1] 6% | [2] -10.1% | [3] 32.4% | [4] 2.2% | [5] 7.65%

O=C(COc1ccc(Cl)c(Cl)c1)Nc1ccccc1S(=O)(=O)F
inactive: [1] 27.6% | [2] -5.35% | [3] -3.8% | [4] 21.6% | [5] 5.15%

O=[As]c1ccc2c(c1)NC(O)=CO2 (stereo not drawn)
inactive: [1] 21.9% | [2] 38.6% | [3] 20.7% | [4] 27.9% | [5] 20.4%

Cc1cc(C)c(CCN(C)C)c(C)c1C
inactive: [1] 8.7% | [2] 0.65% | [3] 4.95% | [4] 1.75% | [5] 1%

CC1(C)OC2COC(CN=[N+]=[N-])C2O1 (stereo not drawn)
inactive: [1] 14.4% | [2] 8.65% | [3] 0.9% | [4] -0.8% | [5] 3%

COc1ccc2c(c1OC)C[N+]1(C)CCc3cc4c(cc3C1=C2)OCO4 (stereo not drawn)
inactive: [1] 21.6% | [2] -0.5% | [3] -12.8% | [4] -1.95% | [5] -2.2%

CCOP(=O)(OCC)SC#N
inactive: [1] 15.1% | [2] -2.85% | [3] -6.4% | [4] 6.5% | [5] -1.05%

O=C(Nc1c(O)[nH]c(=S)[nH]c1=O)c1ccccn1
inactive: [1] 6.95% | [2] -14.7% | [3] -3.75% | [4] 1.7% | [5] -8.3%

COc1ccc(CC(N)c2nn[nH]n2)cc1 (stereo not drawn)
inactive: [1] 4.1% | [2] -1% | [3] -1.1% | [4] -23.1% | [5] 8.15%

O=C(O)c1ccccc1N(CCO)CCCl
inactive: [1] -11.2% | [2] -10.4% | [3] -31.4% | [4] 21.6% | [5] -14%

COc1ccc(C(CC(=O)O)CC(=O)c2ccc(N(CCCl)CCCl)cc2)cc1 (stereo not drawn)
inactive: [1] 54% | [2] 22.7% | [3] 24.8%
active: [4] 74.7% | [5] 87.3%

FC(F)(F)C(OP(OC(C(F)(F)F)C(F)(F)F)OC(C(F)(F)F)C(F)(F)F)C(F)(F)F
inactive: [1] 27.4% | [2] 8.95% | [3] 2.6% | [4] 1.55% | [5] -4.9%

O=[N+]([O-])C1(Cl)CCC(Cl)([N+](=O)[O-])CC1 (stereo not drawn)
inactive: [1] 5.85% | [2] -6.2% | [3] -2.1% | [4] -23.4% | [5] -14.6%

CC(C)(O)[C@H]1[C@@H]2OC(=O)[C@H]1[C@]1(O)C[C@H]3OC34C(=O)O[C@H]2[C@@]41C (stereo partly drawn) (tested in a mixture with another compound)
inactive: [1] 1.05% | [2] -12.8% | [3] 19.6% | [4] -9.25% | [5] -12.4%

NC(=O)c1cc(N(CCBr)CCBr)c([N+](=O)[O-])cc1[N+](=O)[O-]
inactive: [1] 17.6% | [2] 1.25% | [3] 17.6% | [4] 14.2% | [5] 16.9%

CCc1cc[c]([Sb](=[O])([OH])[OH])cc1
inactive: [1] 3.5% | [2] -7.15% | [3] 9.1% | [4] 22.5% | [5] 4.1%

Cc1ccc(O)cc1C
inactive: [1] 9.95% | [2] 14.1% | [3] 26% | [4] 26.8% | [5] 3.75%

COc1ccc2c3c1OC1C(O)C=CC4C(C2)N(N=O)CCC341 (stereo not drawn)
inactive: [1] -3.2% | [2] 9.6% | [3] -4.2% | [4] 11.5% | [5] 5.25%

CN(C)C(=O)O/N=C(\c1ccccc1)C(F)(F)F
inactive: [1] 35.7% | [2] -0.15% | [3] 20.5% | [4] 15.4% | [5] 20.7%

O=C(O)C1C2Cc3ccccc3C1c1ccccc12 (stereo not drawn)
inactive: [1] -1.6% | [2] -7.55% | [3] 0.95% | [4] 0.6% | [5] -13.7%

COc1ccc2c(c1OC(C)=O)-c1cc(OC(C)=O)cc3c1C(C2)N(C(=O)CN(CCCl)CCCl)CC3 (stereo not drawn)
inactive: [1] -6.4% | [2] -6% | [3] -1.95% | [4] -13% | [5] -0.05%

CC(C)COC(=O)Cc1ccccc1
inactive: [1] 23.2% | [2] 12.6% | [3] 13.7% | [4] -30.1% | [5] -0.55%

O=S1(F)=NP(N2CC2)(N2CC2)=NP(N2CC2)(N2CC2)=N1 (stereo not drawn)
inactive: [1] 22.6% | [2] -3.15% | [3] -9.7% | [4] 6.6% | [5] -19.6%

CC(=O)C(N)Cc1ccccc1 (stereo not drawn)
inactive: [1] 24.4% | [2] 17.2% | [3] 10% | [4] -26.6% | [5] 23.2% | [6] 15.2%

CC1=CC2=C(C)C3(CC3)[C@@](C)(O)C(=O)C2=C1
inactive: [1] 45.5% | [2] 14.3% | [3] 55.8% | [4] 23.9% | [5] 26.9% | [6] -15.2%

Cc1cc(S(=O)(=O)F)ccc1O
inactive: [1] -3% | [2] -6.2% | [3] -16.5% | [4] -42.8% | [5] -2.6% | [6] -1.3%

CN1CC[CH2][Sn]([Cl])([Cl])[CH2]CC1
inactive: [1] -1.25% | [2] -5.9% | [3] 1.15% | [4] 1.3% | [5] -17.2% | [6] 13%

O=S1(=O)CCCCO1
inactive: [1] -6% | [2] 1.65% | [3] -10.9% | [4] 17.2% | [5] -8.95% | [6] 4.4%

CCCCCCCCCCCCCCCCCC(=O)[O][Pb]([CH3])([CH3])[CH3]
inactive: [1] 0.8% | [2] 0.5% | [3] 18.8% | [4] 21.6% | [5] 2.8% | [6] 13.1%

CC1=C2[C@H]3OC(=O)[C@@H](C)[C@@H]3CC[C@@]2(C)C=CC1=O
inactive: [1] 20.6% | [2] 5.9% | [3] 1.15% | [4] 15.2% | [5] 2.25% | [6] 12.6%

CCCCn1c(C)c(C(=O)OCC)c2cc(OCc3ccc(C(=O)Nn4c(C)ccc4C)cc3)c(Br)cc21
inactive: [1] 7.1% | [2] -30.7% | [3] -15.5% | [4] -18.6% | [5] -27.4% | [6] -20.1%
